From PubChem BioAssay (NCATS)
Records with an inconclusive call do not appear. The source made the active and inactive calls. Calls follow the shape of the dose curve; as a rule, active = well fitted inhibition curve with a large enough effect; inconclusive = small, poorly fitted or top-dose-only effect; inactive = no such curve, though single readings can be large or run the other way. Positions of bridges follow the written chain, without caps; N, C: chain ends. Non-standard residues stand in square brackets, D forms with d. Residues, ends and D or L forms follow the SMILES beside them. ξ: configuration not given here. *: point of attachment. ξDab(CH2SO3H) = NC(CCNCS(=O)(=O)O)C(=O)O; Octanoyl(6-Me) = CCC(C)CCCCC(=O)*; Dab = NCC[CH](N)C(=O)O

System: not listed separately
Assay: Confirmatory screen NINDS Rhodamine qHTS for Zika virus inhibitors (AID 1347161); also: nearly all actives have a fitted effect of over 60% in size
Conditions: purified enzyme assay, Rhodamine110 substrate fluorescence, 15 min; series mostly up to 114 µM
Summary of the method: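 Percent inhibition, normalized to uninhibited and enzyme-free controls, is fitted to a 4-parameter Hill equation. Fluorescence change comes from a 15-min cleavage of 1.5 microM bis-peptide Rhodamine110 substrate by 25 nM linked NS2B-NS3 at room temperature.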
Potency is read from the fitted curve at half-maximal effect.

SMILES	Potency
O=C1C=CC(=O)c2c(O)c(Cl)c(Cl)c(O)c21	inactive
CCOC(=O)O[C@H](C)OC(=O)C1N2C(=O)[C@H](NC(=O)[C@H](N)c3ccccc3)C2SC1(C)C (some centres undefined)	inactive
Cc1c2ccccc2c(CSC(=N)N)c2ccccc12	inactive
CCC(C)CCCCC(=O)NC(CCNCS(=O)(=O)O)C(=O)NC(C(=O)NC(CCNCS(=O)(=O)O)C(=O)NC1CCNC(=O)C(C(C)O)NC(=O)C(CCNCS(=O)(=O)O)NC(=O)C(CCNCS(=O)(=O)O)NC(=O)C(CC(C)C)NC(=O)C(CC(C)C)NC(=O)C(CCNCS(=O)(=O)O)NC1=O)C(C)O (centres undefined) ({Octanoyl(6-Me)}-[ξDab(CH2SO3H)]T[ξDab(CH2SO3H)][Dab][ξDab(CH2SO3H)]LL[ξDab(CH2SO3H)][ξDab(CH2SO3H)]T; lactam 4-C; configuration not given here)	12.6 µM (active)
CC[C@@H](C(=O)[C@H](C)[C@@H](O)[C@H](C)CCc1ccc(C)c(O)c1C(=O)O)C1O[C@@](CC)(C2CC[C@](O)(CC)[C@H](C)O2)C[C@@H]1C (some centres undefined)	9.84 µM (active)
O=S(=O)(Nc1ccc(O)c(Sc2nc3ccccc3s2)c1)c1cc(Cl)ccc1Cl	22.4 µM (active)
Cc1nn2c(=O)cc(COC(=O)c3ccc(NC(=O)c4ccc(C(C)(C)C)cc4)cc3)nc2s1	39.8 µM (active)
Cc1cccc(C(=O)Nc2ccc(C(=O)OCc3cc(=O)n4c5c(sc4n3)CCCC5)cc2)c1	inactive

System: Zika virus NS2B-NS3 protease (linked)
Assay: 384 well plate NINDS AMC confirmatory qHTS for Zika virus inhibitors (AID 1347163); also: nearly all actives have a fitted effect of over 50% in size
Conditions: Recombinant NS2B-NS3 protease, Ac-VKTGKR-AMC fluorescence; series mostly up to 1 mM
Summary of the method: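 Linked NS2B-NS3 protease (final 5 nM, 30 nM or 60 nM) was preincubated with compounds (final up to 1 mM) for ~15 minutes. Ac-VKTGKR-AMC substrate (final 30 microM) then reacted for 25 minutes at room temperature in the dark. Fluorescence (ex 355/em 460 nm) was normalized to no-enzyme and no-inhibitor controls.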

SMILES	Potency
CCC(C)CCCCC(=O)NC(CCNCS(=O)(=O)O)C(=O)NC(C(=O)NC(CCNCS(=O)(=O)O)C(=O)NC1CCNC(=O)C(C(C)O)NC(=O)C(CCNCS(=O)(=O)O)NC(=O)C(CCNCS(=O)(=O)O)NC(=O)C(CC(C)C)NC(=O)C(CC(C)C)NC(=O)C(CCNCS(=O)(=O)O)NC1=O)C(C)O (centres undefined) ({Octanoyl(6-Me)}-[ξDab(CH2SO3H)]T[ξDab(CH2SO3H)][Dab][ξDab(CH2SO3H)]LL[ξDab(CH2SO3H)][ξDab(CH2SO3H)]T; lactam 4-C; configuration not given here)	25.1 µM (active)
COc1cccc(C(=O)Nc2ccc(C(=O)OCc3cc(=O)n4nc(C5CC5)sc4n3)cc2)c1	inactive
CC(C)CN1CC(COc2ccc3ccccc3c2)Oc2ccnc(-c3ccc(OCC(=O)O)cc3)c2C1=O (centres undefined)	355 µM (active)
CC[C@@H](C(=O)[C@H](C)[C@@H](O)[C@H](C)CCc1ccc(C)c(O)c1C(=O)O)C1O[C@@](CC)(C2CC[C@](O)(CC)[C@H](C)O2)C[C@@H]1C (some centres undefined)	158 µM (active)
O=S(=O)(Nc1ccc(O)c(Sc2nc3ccccc3s2)c1)c1cc(Cl)ccc1Cl	112 µM (active)
CC(Oc1ccccc1)C(=O)Nc1ccc(C(=O)OCc2cc(=O)n3nc(C4CC4)sc3n2)cc1 (centres undefined)	inactive
Cc1ccc(-c2nnc(Nc3ccccc3)c3ccccc23)cc1S(=O)(=O)NCc1nc2ccccc2[nH]1	inactive
Clc1ccc(-c2nn3c(COc4cccc(OCc5nnc6sc(-c7ccc(Cl)cc7)nn56)c4)nnc3s2)cc1	12.6 µM (active)
CCOC(=O)c1ccc(NC(=O)CSc2nc(-c3ccc(F)cc3)cc(C(F)(F)F)c2C#N)cc1	inactive
COc1ccc(NS(=O)(=O)c2ccc(NS(=O)(=O)c3ccc4c(c3)OCCO4)cc2)cc1	355 µM (active)

System: Zika virus NS2B-NS3 protease (linked construct)
Assay: 384 well plate NINDS Rhodamine confirmatory qHTS for Zika virus inhibitors (AID 1347164);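 also: fluorescence from protease cleavage of Ac-LKRR-rhodamine 110 substrate; nearly all actives have a fitted effect of over 65% in size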
Conditions: rhodamine-110 peptide substrate fluorescence; series mostly up to 1 mM
Summary of the method: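 Linked protease at a final 5 nM, 30 nM or 60 nM was preincubated ~15 min with compounds, then given 10 microM Ac-LKRR-Rhodamine 110. Fluorescence (ex 485/em 538 nm) after 25 min in the dark at room temperature.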

SMILES	Potency
O=C(O)COc1ccc(-c2nccc3c2C(=O)N(Cc2cccc(C(F)(F)F)c2)CC(COc2cccc(F)c2)O3)cc1 (centres undefined)	28.2 µM (active)
O=C(O)COc1ccc(-c2nccc3c2C(=O)N(Cc2cccc(C(F)(F)F)c2)CC(COc2ccc4cnccc4c2)O3)cc1 (centres undefined)	35.5 µM (active)
Cc1cc(S(=O)(=O)Nc2ccc(C(=O)O)cc2)c(C)c(S(=O)(=O)c2ccc(Cl)cc2)c1	141 µM (active)
N#Cc1ccc(OCC2CN(Cc3c[nH]c4ccccc34)C(=O)c3c(ccnc3-c3ccc(OCC(=O)O)cc3)O2)cc1 (centres undefined)	39.8 µM (active)
O=C(O)COc1ccc(-c2nccc3c2C(=O)N(Cc2ccccc2)CC(COc2ccc4cccnc4c2)O3)cc1 (centres undefined)	44.7 µM (active)
CCOc1ccc(S(=O)(=O)Nc2cc3c(C(=O)OCc4ccccc4)c(C)oc3c3ccccc23)cc1	316 µM (active)
CCCCc1nn2c(=O)cc(COC(=O)c3ccc(NC(=O)CCc4ccccc4)cc3)nc2s1	25.1 µM (active)
CCC(C)CCCCC(=O)NC(CCNCS(=O)(=O)O)C(=O)NC(C(=O)NC(CCNCS(=O)(=O)O)C(=O)NC1CCNC(=O)C(C(C)O)NC(=O)C(CCNCS(=O)(=O)O)NC(=O)C(CCNCS(=O)(=O)O)NC(=O)C(CC(C)C)NC(=O)C(CC(C)C)NC(=O)C(CCNCS(=O)(=O)O)NC1=O)C(C)O (centres undefined) ({Octanoyl(6-Me)}-[ξDab(CH2SO3H)]T[ξDab(CH2SO3H)][Dab][ξDab(CH2SO3H)]LL[ξDab(CH2SO3H)][ξDab(CH2SO3H)]T; lactam 4-C; configuration not given here)	3.55 µM (active)
COc1cccc(C(=O)Nc2ccc(C(=O)OCc3cc(=O)n4nc(C5CC5)sc4n3)cc2)c1	inactive
CC(C)CN1CC(COc2ccc3ccccc3c2)Oc2ccnc(-c3ccc(OCC(=O)O)cc3)c2C1=O (centres undefined)	39.8 µM (active)
CC[C@@H](C(=O)[C@H](C)[C@@H](O)[C@H](C)CCc1ccc(C)c(O)c1C(=O)O)C1O[C@@](CC)(C2CC[C@](O)(CC)[C@H](C)O2)C[C@@H]1C (some centres undefined)	31.6 µM (active)
O=S(=O)(Nc1ccc(O)c(Sc2nc3ccccc3s2)c1)c1cc(Cl)ccc1Cl	44.7 µM (active)
O=C(COc1ccccc1C(=O)OCC(=O)Nc1cccc2ccccc12)Nc1ccc(Br)cc1	inactive
CC(Oc1ccccc1)C(=O)Nc1ccc(C(=O)OCc2cc(=O)n3nc(C4CC4)sc3n2)cc1 (centres undefined)	inactive
CCOC(=O)c1ccc(NC(=O)CSc2nc(-c3ccc(F)cc3)cc(C(F)(F)F)c2C#N)cc1	inactive
COc1ccc(NS(=O)(=O)c2ccc(NS(=O)(=O)c3ccc4c(c3)OCCO4)cc2)cc1	141 µM (active)
